The source made the active and inactive calls. How the calls were made is not given here.

Pantothenate synthetase (Mycobacterium tuberculosis (strain ATCC 25618 / H37Rv)), sequence (P9WIL5 whole entry, looked up): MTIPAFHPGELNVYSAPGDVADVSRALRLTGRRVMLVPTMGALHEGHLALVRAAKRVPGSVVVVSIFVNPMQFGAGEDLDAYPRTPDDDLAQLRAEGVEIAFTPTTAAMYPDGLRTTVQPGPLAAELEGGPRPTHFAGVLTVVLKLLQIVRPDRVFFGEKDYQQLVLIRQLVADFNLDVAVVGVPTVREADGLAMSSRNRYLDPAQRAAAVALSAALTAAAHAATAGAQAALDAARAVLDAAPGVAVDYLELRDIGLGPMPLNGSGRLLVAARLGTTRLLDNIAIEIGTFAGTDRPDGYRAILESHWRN

The test addresses Pantothenate synthetase (Mycobacterium tuberculosis (strain ATCC 25618 / H37Rv)) (UniProt P9WIL5). Briefly: Recombinant Mtb pantothenate synthetase (PanC) inhibitors, coupled enzyme, confirmatory (AID 375).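 Further: 0% = full reaction with vehicle and 100% = no enzyme background.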 Particulars: coupled enzyme assay; at 10 µM, hits give high values.
Consider `O=C(NCc1ccco1)c1cccc(-c2nnc(-c3ccccc3)o2)c1`, for which the inhibition (as a rule, how much of the control response was suppressed) was 0% (inactive).

As for `O=S(=O)(NCc1ccco1)c1cccc2cccnc12`, the inhibition was 1% (inactive).

In the case of `CC(C)(C)c1cc(C(=O)O)nn1-c1ccccc1`, the inhibition was 0% (inactive).

As to `CC(C(=O)NC1CCCCCC1)N(c1ccccc1)S(C)(=O)=O` (centres undefined), the inhibition was 0% (inactive).

As to `COc1cc(C(=O)Nc2cc(-c3ccccc3)[nH]n2)cc(OC)c1OC`, the inhibition was 5% (inactive).

For `COc1ccc(C2C(C(=O)c3sc(C)nc3C)=C(O)C(=O)N2CCN(C)C)cc1OC` (centres undefined), the inhibition was 0% (inactive).

As to `O=C(NCCc1c[nH]c2ccccc12)c1ccc(S(=O)(=O)NCc2ccco2)cc1`, the inhibition is 0% (inactive).

Take `O=C(CC1Oc2ccc(Cl)cc2NC1=O)NC1CCCCCC1` (centres undefined): the inhibition was 6% (inactive).

For the compound `Cc1ccc(C(C(=O)NC2CCCCC2)N2CCOCC2)cc1` (centres undefined), the inhibition was 0% (inactive).

On to `O=C(OCCCN1CCCC1)C1(c2ccccc2)CCCC1`, for which the inhibition was 1% (inactive).

As to `COc1ccc(-c2noc(C3CCCN(C(=O)CCc4ccccc4)C3)n2)cc1` (centres undefined), the inhibition was 0% (inactive).

As for `CCc1ccccc1NC(=O)C(CC)Sc1nc2cc3c(cc2c(=O)n1Cc1ccco1)OCO3` (centres undefined), the inhibition is 0% (inactive).

Take `CCOC(=O)CC(=O)CSc1[nH]c(=O)cc(C)c1C#N`: the inhibition was 8% (inactive).

For `COc1cc(OC)c(C(=O)Nc2ccc(N(C)C)cc2)cc1OC`, the inhibition is 4% (inactive).

For `O=C(CSc1nnc(-c2ccco2)n1CC1CCCO1)NC1CCCC1` (centres undefined), the inhibition is 0% (inactive).

On to `Cc1ccc(C)c(N2CCN(Cc3nnnn3C3CCCCC3)CC2)c1`, for which the inhibition is 1% (inactive).

`O=C(Nc1ccc2c(c1)C(=O)N(C1CCCCC1)C2=O)C1CCCO1` (centres undefined): the inhibition is 6% (inactive).

Take `C#CCSc1nnc(-c2ccccc2)c(=O)[nH]1`: the inhibition is 0% (inactive).

As for `O=C(NCc1cccs1)c1cc2c(s1)-c1ccccc1OC2`, the inhibition is 0% (inactive).

`N#Cc1c(N)n(CCOC(=O)c2cccc(Br)c2)c2nc3ccccc3nc12`: the inhibition was 3% (inactive).

With `CCN(CC)S(=O)(=O)c1ccc(F)c(C(=O)NCCC(C)C)c1`, the inhibition is 2% (inactive).

Turning to `CCCC(=O)Nc1c2c(nn1-c1ccc(OC)cc1)CS(=O)C2` (centres undefined), the inhibition is 1% (inactive).

In the case of `CCOC(=O)C1CCCN(C(=O)c2ccc(CS(=O)(=O)c3ccc(Br)cc3)o2)C1` (centres undefined), the inhibition is 4% (inactive).

Regarding `COc1ccc(NC(=O)N2CCN(c3nc(-c4cccc(OC)c4)cs3)CC2)cc1`, the inhibition is 0% (inactive).

In the case of `CCOCCc1nnc(NC(=O)c2ccc(OC)c(OC)c2)s1`, the inhibition was 0% (inactive).

Regarding `CC(=O)NCCC(=O)Nc1ccc(C)c(F)c1`, the inhibition was 6% (inactive).

On to `CCOCCCNC(=O)Cn1cc2c(n1)CCCCC2`, for which the inhibition was 2% (inactive).

For the compound `Cc1c(C(=O)OCc2ccccc2)[nH]c2c1C(=O)CC(c1ccco1)C2` (centres undefined), the inhibition is 1% (inactive).

With `CCC(c1nnnn1C(C)(C)C)N1CCN(C2CCCC2)CC1` (centres undefined), the inhibition is 4% (inactive).

As to `Fc1ccc(-c2nnc3ccc(N4CCCC4)nn23)cc1`, the inhibition was 1% (inactive).

Take `COc1cccc(NS(=O)(=O)c2cc(C)sc2C)c1`: the inhibition was 0% (inactive).

`COCC(=O)Nc1sc2c(c1C(=O)OC)C(C(=O)OC)CC2` (centres undefined): the inhibition was 0% (inactive).

With `CC(C)(C)c1ccc(-c2nnc(SCCC#N)n2C2CCCC2)cc1`, the inhibition was 0% (inactive).

With `Cc1nc2c(-c3ccc(F)cc3)c(C)nn2c(C)c1CCC(=O)NC(C)CCc1ccco1` (centres undefined), the inhibition is 0% (inactive).

For the compound `COc1cccc(CNC(=O)Cn2c(=O)oc3ccccc32)c1OC`, the inhibition is 0% (inactive).

In the case of `Cc1nc(/N=C\N(C)C)sc1C(=O)Nc1ccccc1`, the inhibition is 0% (inactive).

As for `Cc1ccc(CCSCC(=O)O)cn1`, the inhibition was 0% (inactive).

In the case of `Cn1cc(Cl)c(C(=O)NC2CCCC2)n1`, the inhibition is 6% (inactive).

Regarding `CCCC1(C(=O)OCC)NC(c2ccc(N(C)C)cc2)C2C(=O)N(c3ccccc3)C(=O)C21` (centres undefined), the inhibition is 0% (inactive).

These data come from PubChem BioAssay.
